This is a sample that favours compounds with a hit; in the whole collection about 2.8% have one here.
Pol kappa inh – DNA polymerase kappa (human) inhibition. Q9UBT6. AID 588579. 0.53% of 400,000 active. Potency, µM (series often up to 107 µM), usual class: inhibitors. purified Pol kappa, fluorescent DNA synthesis assay, 10 min
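Inhibition of 10 nM Pol kappa is measured by a fluorescent read-out at 0 and 10 min following addition of 50 nM substrate (final), with a 15-min room-temperature compound preincubation.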
Pol eta inh – blocks human DNA polymerase eta activity; Potency, µM (highest dose often 114 µM), actives largely listed as inhibitors; 1.2% of 390,000 active; recombinant Pol eta, fluorescent DNA replication assay
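Pol eta (10 nM) was preincubated with compounds for 15 min at room temperature, after which fluorescent replication substrate (50 nM final) was added to start the reaction. Fluorescence was read kinetically at 0 and 10 min.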
Pol beta inh – inhibitors of human DNA polymerase beta; Potency, µM (top dose mostly 114 µM), hits mostly inhibitors; 1.3% of 340,000 active; Pol beta primer extension/strand displacement, fluorescence kinetic
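Homogeneous kinetic assay of primer extension and strand displacement by 10 nM Pol beta, preincubated 15 min at room temperature with compound before 50 nM substrate (final) was added. Read at 0 and 10 min; four-parameter Hill fit.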
Pol iota inh – blocks human DNA polymerase iota activity. Q9UNA4. Pol iota fluorescent replication assay, 10 min. Potency, µM (titrated, usually from 115 µM), hits mostly inhibitors. 1% of 390,000 active
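Pol iota at 10 nM preincubated 15 min with compounds at room temperature; reaction started with fluorescent substrate, 50 nM final. Fluorescence read kinetically at 0 and 10 min; buffer-only wells as negative control.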
PI5P4K alpha inh – PI5P4K alpha (human) kinase inhibition; P48426; PI5P4Kalpha enzyme, ADP-Glo luminescence, 60 min; active compounds read low; max response, %; 1.2% of 330,000 active; AID 652105; active = max response of -50% or lower; inconclusive = between -30% and -50%; inactive = -30% or higher; also: value at the top dose of about 77 µM
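Compounds were pin-transferred onto PI5P4Kalpha and substrate in HEPES pH 7.4 buffer with EGTA, CHAPS and 5% DMSO. ATP (5 microM final) started the reaction, which ran 60 minutes at room temperature before ADP-Glo detection.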
WRN inhibitor – WRN helicase (human) inhibition | Potency, µM (series often up to 114 µM), usual class: inhibitors | Q14191 | 0.46% of 360,000 active | WRN helicase unwinding, fluorescent forked duplex, kinetic; also: nearly all actives have a fitted effect of over 55% in size
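Enzyme (20 nM final) and test compound sit together 15 min at room temperature before substrate addition. Substrate is a single-forked duplex oligonucleotide (100 nM) labelled with fluorophore and quencher, with 2 mM ATP; helicase unwinding raises red fluorescence, read kinetically.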
Each line names hits and unclear results; the compound was inactive in the other large screens. Unless noted, calls follow the shape of the dose curve; as a rule, active = well fitted curve in the direction sought with a large enough effect; inconclusive = small, poorly fitted or top-dose-only effect, or another doubt; inactive = no such curve, though single readings can be large; an effect the other way counts as inactive or inconclusive.

Cc1occc1C(=O)NCc1ccc(C(=O)O)o1	Pol eta inh 56µM (no result: PI5P4K alpha inh)
O=S1(=O)CC(N2CCN(CCO)CC2)CN1C1CCCCC1 (stereo unspecified)	none (no result: Pol kappa inh, Pol eta inh, Pol beta inh, Pol iota inh)
CCOC(=O)COc1ccc(Br)cc1/C=C/c1[nH]c(=O)[nH]c(=O)c1[N+](=O)[O-]	Pol eta inh 44.7µM, Pol beta inh 56.2µM, Pol iota inh inconclusive, PI5P4K alpha inh -58.7
CC1(C)CC(=O)C2=C(C1)OC(N)=C(C#N)C2c1ccc[nH]1 (stereo unspecified)	Pol kappa inh 79µM, Pol beta inh 20µM, Pol iota inh 28µM
Cc1[nH]nc2c1C(c1ccc(-c3ccccc3C#N)o1)C(C#N)=C(N)O2 (stereo unspecified)	Pol beta inh 56µM (no result: PI5P4K alpha inh)
O=C(CSc1nc2c(c(=O)[nH]1)CN(Cc1ccc(F)cc1)CC2)Nc1cccc(C(F)(F)F)c1	none (no result: PI5P4K alpha inh, WRN inhibitor)
COc1cc(/C=C(\C#N)c2nc3ccccc3[nH]2)ccc1OCc1cccc(C(F)(F)F)c1	Pol beta inh 3.55µM, Pol iota inh inconclusive (no result: Pol eta inh, PI5P4K alpha inh, WRN inhibitor)
CN1CCN(c2ncc3nc(-c4cccc(C#N)c4)c(=O)n(C)c3n2)CC1	none (no result: Pol eta inh, Pol beta inh, Pol iota inh, PI5P4K alpha inh, WRN inhibitor)
Cn1c(NNC(=O)C2CCCCC2)cc(=O)n(C)c1=O	none
Cc1cc2c3ccccc3ncn2n1	none
COc1ccc(-n2[nH]c(C)cc2=O)cc1	Pol iota inh 1.12µM
COc1cccc(C(c2c(C)[nH]n(-c3ccccc3)c2=O)c2c(C)[nH]n(-c3ccccc3)c2=O)c1O	Pol iota inh 1µM
N#C/C(=C\c1ccco1)c1nc2ccccc2s1	none
CN1/C(=C\C(=O)COC(=O)Cn2nnc(-c3ccccc3)n2)C(C)(C)c2ccccc21	Pol eta inh inconclusive, Pol beta inh inconclusive, Pol iota inh inconclusive, WRN inhibitor 50µM
CC(=O)Nc1nnc(SCc2cc(=O)c(OC(=O)c3ccccc3)co2)s1	none
Nc1cccc2c1C(=O)N(C(=O)/C=C/c1cccc(Br)c1)C2=O	Pol eta inh inconclusive, Pol iota inh 11µM, PI5P4K alpha inh inconclusive
CCc1cccc(C)c1NC(=O)Cn1nnc(-c2nc(-c3ccccc3F)no2)c1N	Pol eta inh inconclusive, Pol beta inh inconclusive (no result: PI5P4K alpha inh, WRN inhibitor)
CCN(CC)C(=O)/C(C#N)=C/c1cc(O)c(O)c([N+](=O)[O-])c1	Pol kappa inh 6.7µM (no result: Pol eta inh, Pol beta inh, Pol iota inh, PI5P4K alpha inh, WRN inhibitor)
S=c1[nH]nc(-c2cc(-c3ccccc3)n[nH]2)n1/N=C/c1c(Cl)cccc1Cl	Pol kappa inh inconclusive, Pol eta inh 79µM, Pol beta inh 14µM, Pol iota inh 20µM, PI5P4K alpha inh inconclusive, WRN inhibitor inconclusive
O=C(COC(=O)c1cnccn1)Nc1c(Cl)cc(Cl)cc1Cl	none (no result: Pol beta inh)
S=c1[nH]nc(-c2cc(-c3ccco3)[nH]n2)n1-c1cccc2ccccc12	Pol eta inh inconclusive, Pol beta inh 25µM, Pol iota inh inconclusive (no result: PI5P4K alpha inh)
CN=c1scc(-c2ccccc2F)n1/N=C/c1ccc(O)c(O)c1O	Pol kappa inh inconclusive, Pol eta inh inconclusive, Pol beta inh 1.41µM, Pol iota inh inconclusive, PI5P4K alpha inh -53.8, WRN inhibitor 56.2µM
Cc1ccc(C)c(NC(=O)c2ccccc2O)c1	PI5P4K alpha inh inconclusive, WRN inhibitor 56µM
COC(=O)CCC(=O)Nc1cccc(Br)c1	none
CCOc1ccccc1NC(=O)c1cc(-c2ccncc2)nc2c(Cl)cccc12	Pol beta inh 15.8µM
CCCc1cnc2c(c1SCC(=O)N(C)c1ccccc1)c(=O)n(C)c(=O)n2C	none (no result: PI5P4K alpha inh, WRN inhibitor)
O=C(Cn1c(=O)ccc2cc(S(=O)(=O)N3CCCC3)ccc21)Nc1ccc(Cl)cc1	none (no result: PI5P4K alpha inh, WRN inhibitor)
O=C(O)c1ccc(N=NNc2cccc([N+](=O)[O-])c2)cc1	PI5P4K alpha inh -53
O=C(Cc1ccc(Cl)c(Cl)c1)NNC(=S)NCC1CCCO1 (stereo unspecified)	none
COC(=O)c1ccc(/C=C2\CCn3c2nc2cc(C(=O)O)ccc2c3=O)cc1	Pol iota inh inconclusive
Cc1cccc(OCCn2nnc3sc4c(c3c2=O)CCCC4)c1	Pol beta inh 20µM, Pol iota inh inconclusive (no result: Pol eta inh, PI5P4K alpha inh, WRN inhibitor)
Cc1ccc(-c2noc(-c3ccc(N4CCCCC4C)c([N+](=O)[O-])c3)n2)cc1 (stereo unspecified)	none (no result: PI5P4K alpha inh, WRN inhibitor)
O=C(CC1(O)C(=O)N(CCc2ccccc2)c2ccc(Br)cc21)c1ccccc1 (stereo unspecified)	Pol eta inh inconclusive, Pol iota inh 89µM (no result: PI5P4K alpha inh, WRN inhibitor)
Cc1cc(=O)oc2cc(O)ccc12	none (no result: Pol beta inh)
CCOC(=O)c1ccc2c(c1)C1C=CCC1C(C(=O)O)N2 (stereo unspecified)	Pol beta inh 4µM (no result: Pol kappa inh, Pol eta inh, Pol iota inh, PI5P4K alpha inh, WRN inhibitor)
CCOC(=O)c1cc(-c2ccco2)nc2c1c(C)nn2CCC#N	Pol eta inh inconclusive
O=C(O)CN1C(=O)/C(=C\c2cccc(OCc3ccc(F)cc3)c2)SC1=S	Pol eta inh inconclusive, Pol beta inh inconclusive, Pol iota inh inconclusive
COc1cc(C(=O)/C=C/Nc2ccc(NC(C)=O)cc2)cc(OC)c1OC	Pol beta inh 71µM
CN(C)c1ccc(O)c2c1CC1CC3C(N(C)C)C(=O)C(C(N)=O)=C(O)[C@@]3(O)C(=O)C1=C2O (stereo partly specified)	Pol kappa inh inconclusive, Pol iota inh inconclusive (no result: Pol beta inh)
COc1ccc(OC)c(CNC(=O)C2CCCCN2S(=O)(=O)c2ccc(F)cc2)c1 (stereo unspecified)	none (no result: PI5P4K alpha inh, WRN inhibitor)
Cc1ccc(S(=O)(=O)N2CCN(C(=O)/C=C/c3ccco3)CC2)cc1	Pol eta inh 79.4µM, Pol beta inh 20µM
Cc1nc2c(c(SCC(=O)Nc3ccccc3C(F)(F)F)n1)CCC2	none (no result: PI5P4K alpha inh, WRN inhibitor)
N#Cc1ccc(C(=O)NC2CCCCCCC2)cc1	none
Cc1ccc(-c2cc(-c3ccc(C)o3)nc(N)c2C#N)cc1	Pol iota inh inconclusive, PI5P4K alpha inh -90, WRN inhibitor inconclusive
CCCNC(=O)N(C)C[C@@H]1Oc2ncc(Br)cc2C(=O)N([C@H](C)CO)C[C@@H]1C	none (no result: Pol kappa inh, Pol beta inh, Pol iota inh)
CCn1c(CSc2nnc(-c3ccncc3)n2C)nc2cc(C(=O)O)ccc21	Pol iota inh 25µM, WRN inhibitor 71µM
CCN(CC)C(=O)c1[nH]cnc1C(=O)Nc1cccc(Cl)c1	none (no result: Pol beta inh)
COc1cc(OC)cc(-c2c(-c3ccc(F)cc3)c3cc(-c4cnc(OC)nc4)ccc3n2C)c1	none (no result: Pol beta inh)
CC1CCC2(CC1)NC(=O)N(Cc1cc(=O)n3ccsc3n1)C2=O (stereo unspecified)	none
CCOc1cc2ccccc2cc1C(=O)OCC(=O)Nc1ccc(Br)cc1	none (no result: Pol eta inh, Pol beta inh, PI5P4K alpha inh, WRN inhibitor)
Cc1ccc(S(=O)(=O)N(CC(=O)N/N=C/c2ccco2)Cc2ccccc2)cc1	none (no result: PI5P4K alpha inh)
Cc1nc(N=Nc2cc(S(=O)(=O)O)ccc2S(=O)(=O)O)c(COP(=O)(O)O)c(C=O)c1O	Pol kappa inh 2µM (no result: Pol eta inh, Pol beta inh, Pol iota inh, PI5P4K alpha inh, WRN inhibitor)
Cc1occc1C(=O)NCc1ccccc1	none
COCc1cc(C)nc(N/N=C/c2ccc(-c3ccc(C(=O)O)c(Cl)c3)o2)c1C#N	Pol beta inh 22.4µM (no result: Pol kappa inh, Pol eta inh, Pol iota inh, PI5P4K alpha inh, WRN inhibitor)
COc1ccc(Cl)cc1C(=O)Nc1nc2ccccc2[nH]1	Pol beta inh 44.7µM, Pol iota inh 79.4µM

Compound activity deposited in PubChem BioAssay by National Center for Advancing Translational Sciences (NCATS).
